Assay results published in PubChem BioAssay AID707 (Columbia University Molecular Screening Center, 2007).
Hit rate of the full screen: of about 91,000 compounds, about 310 (0.34%) were called active. No stated cut-off is given here; in the data, active means inhibition above about 80%; inactive means the rest. For the sample, actives were picked, then their nearest neighbours and some compounds at random.

target: Bifunctional epoxide hydrolase 2 (Homo sapiens) (UniProt P34913); experiment: soluble epoxide hydrolase inhibitors, primary screen, biochemical, human sEH (AID 707); conditions: recombinant human sEH enzymatic activity assay; at 2 µM; stronger effect = higher value
Sequence (P34913 whole entry, looked up): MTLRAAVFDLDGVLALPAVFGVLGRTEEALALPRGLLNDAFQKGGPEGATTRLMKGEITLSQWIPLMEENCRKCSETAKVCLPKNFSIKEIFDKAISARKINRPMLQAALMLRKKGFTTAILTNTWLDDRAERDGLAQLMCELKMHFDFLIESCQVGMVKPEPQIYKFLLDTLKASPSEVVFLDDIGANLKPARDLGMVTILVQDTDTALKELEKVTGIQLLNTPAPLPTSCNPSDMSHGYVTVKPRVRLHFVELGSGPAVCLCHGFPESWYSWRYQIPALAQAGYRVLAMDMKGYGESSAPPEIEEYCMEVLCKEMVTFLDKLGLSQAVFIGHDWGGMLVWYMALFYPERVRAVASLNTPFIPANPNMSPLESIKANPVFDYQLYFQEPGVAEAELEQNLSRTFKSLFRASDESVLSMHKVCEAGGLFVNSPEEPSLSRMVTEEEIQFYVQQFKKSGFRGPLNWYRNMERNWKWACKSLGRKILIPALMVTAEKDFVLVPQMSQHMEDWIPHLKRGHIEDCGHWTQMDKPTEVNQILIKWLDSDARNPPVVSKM

inhibition, inactive:
COc1ccc2c(c1OC)C(=O)c1ccccc1C2=O -2.2%
CCOc1cccc(SCc2noc(C(=O)NC(C)C)c2C(=O)O)c1 -1.8%
COc1ccccc1CSc1nc2ccccc2[nH]1 -2.6%
CCOc1ccc(S(=O)(=O)Nc2nc3cc(OC)ccc3s2)cc1 -14.5%
Cc1occc1C(=O)NNC(=S)NCC(C)C -18%
COc1ccc(C)cc1NC(=O)CCC(=O)Nc1nnc(C(F)(F)F)s1 15.2%
Cc1cc(OC(=O)c2c(Cl)cccc2Cl)nc(C)n1 -21.2%
Cc1ccc(NC(=S)Nc2ncccc2C)c(C)c1 6.9%
O=C(CNC(=O)OCc1ccccc1)Oc1cc2oc(=O)cc(-c3ccccc3)c2cc1Cl -5.2%
COc1ccccc1OCCNc1cc(N2CCOCC2)ccc1[N+](=O)[O-] -3.3%
COc1ccccc1NC(=O)[C@H](COCc1ccccc1)NC(=O)OC(C)(C)C -8.8%
CC(=O)N(C)c1ccc(NC(=O)C(F)(F)F)cc1 3.7%
Cc1cc([N+](=O)[O-])c(N2CCC[C@@H]2C(=O)O)c([N+](=O)[O-])c1 3.1%
Cn1c2ccccc2n2c(=O)c(=O)n(CC(=O)c3ccc(F)cc3)nc12 -2%
COc1ccc(C(=O)NC(=S)Nc2ccccc2N2CCN(S(C)(=O)=O)CC2)cc1OC 12.4%
O=C(c1ccc(F)cc1)c1c[nH]c(C(=O)NCc2cccnc2)c1 -11.2%
CC1Cc2ccccc2N1CC(=O)Nc1ccc2c(c1)OC(F)(F)O2 (stereo not given) 49.2%
Cc1ccc(C)c(NC(=O)C2Cc3ccccc3CN2C(=O)OCc2ccccc2)c1 (stereo not given) -5.4%
CN(C(=O)CSc1nc(C2CC2)nc2ccccc12)c1nc(-c2ccccc2)cs1 4.4%
CC(C)NC(=O)NC(=O)COC(=O)c1ccc(NC(=O)CC#N)cc1 -6%
